This is an account of results in article PMC10668032, “Altered binding affinity of SIX1-Q177R correlates with enhanced WNT5A and WNT pathway effector expression in Wilms tumor”.

In all, about 33,000 sequences were measured (“e-score”: median about -0.05, highest 2% from about 0.38 on). The list comes from a sample in which the highest values are over-represented; it also holds similar and randomly drawn sequences.

The test addresses T1, SIX1-Q177R homeodomain (human, UniProt Q15475 108-198, Q177R).
T1 sequence: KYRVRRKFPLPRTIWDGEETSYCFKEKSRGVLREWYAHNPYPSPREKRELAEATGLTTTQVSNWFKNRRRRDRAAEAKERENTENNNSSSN
Put plainly: universal protein binding microarray; Universal all-10-mer PBM (8x60K, AMADID 030236), 300 nM GST-tagged protein, Alexa Fluor 488 anti-GST; buffer, salt, pH and temperature not stated (as in Berger); high values mean tight binding. As to conditions: protein: ivt; tags: N-terminal GST; dsDNA, one strand shown. The method, boiled down: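 Binding was expressed as 8-mer E-scores calculated with the Universal PBM Analysis Suite. The GST-tagged homeodomains, made by in vitro transcription/translation, were applied in duplicate at 300 nM final concentration to universal 'all 10-mer' protein binding microarrays (8×60K format).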
Turning to CACACGGG, the binding signal is 0.332 ± 0.0383 E-score.

For GAGTCAGA, the binding signal was determined as 0.21 ± 0.0213 E-score.

Turning to AGTGACCC, the binding signal is 0.234 ± 0.019 E-score.

With AGTACACT, the binding signal is 0.406 ± 0.0266 E-score.

Consider CAGTGCAC, for which the binding signal was determined as 0.183 ± 0.0019 E-score.

As for GGACACCA, the binding signal was found to be 0.4831 ± 0.00245 E-score.

ACGTGTTA: the binding signal worked out at 0.352 ± 0.0237 E-score.

For the sequence GACACCAA, the binding signal was 0.475 ± 0.00758 E-score.

For the sequence AAACGGTG, the binding signal came out at 0.308 ± 0.011 E-score.

As for AAGAACAC, the binding signal is 0.423 ± 0.0082 E-score.

As for CCACCTCC, the binding signal was determined as 0.159 ± 0.00267 E-score.

For the sequence ACCCGACC, the binding signal amounted to 0.223 ± 0.0107 E-score.

Take AACCCCGA: the binding signal stood at 0.232 ± 0.0298 E-score.

Consider ACCCTAAC, for which the binding signal was found to be 0.154 ± 0.00793 E-score.

On to GTGTTGTA, for which the binding signal was found to be 0.389 ± 0.00682 E-score.

For the sequence CGGAGTCA, the binding signal came to 0.356 ± 0.0051 E-score.

Consider ACCTCCGA, for which the binding signal is 0.172 ± 0.0111 E-score.

On to ACGGGGTC, for which the binding signal was found to be 0.214 ± 0.0134 E-score.

In the case of CGGGTCAC, the binding signal was 0.246 ± 0.0313 E-score.

For the sequence CAACGCCA, the binding signal came out at 0.175 ± 0.0166 E-score.

Consider CGCGGGTA, for which the binding signal was 0.273 ± 0.00467 E-score.

AGATGGTG: the binding signal turned out to be 0.2726 ± 0.000212 E-score.

Regarding ATTACACA, the binding signal was 0.291 ± 0.00197 E-score.

As to AACACTTA, the binding signal was determined as 0.328 ± 0.0332 E-score.

As to TGGACACA, the binding signal amounted to 0.252 ± 0.0644 E-score.

Take CCACACAC: the binding signal was determined as 0.271 ± 0.0195 E-score.

For the sequence CACCCGAA, the binding signal was 0.276 ± 0.0248 E-score.

GGTGTTCA: the binding signal is 0.4614 ± 0.000559 E-score.

As to CACCTGGC, the binding signal was found to be 0.152 ± 0.00727 E-score.

As to GTATCGGA, the binding signal turned out to be 0.2544 ± 0.00158 E-score.

In the case of ACGCCGGG, the binding signal came to 0.16 ± 0.00711 E-score.

On to ACTCCGCA, for which the binding signal was found to be 0.225 ± 0.0283 E-score.

On to ACTCGGGC, for which the binding signal came out at 0.161 ± 0.036 E-score.

With GTGTCAAC, the binding signal was determined as 0.443 ± 0.00646 E-score.

Turning to CTCACACC, the binding signal is 0.393 ± 0.0106 E-score.

Take CTCGACAC: the binding signal was 0.419 ± 0.0214 E-score.

Regarding CGTAGGTA, the binding signal turned out to be 0.209 ± 0.00643 E-score.

Consider ACGGGATC, for which the binding signal is 0.197 ± 0.0102 E-score.

Regarding CACACGAG, the binding signal came out at 0.238 ± 0.00672 E-score.

With GCTTAACA, the binding signal came to 0.171 ± 0.0194 E-score.

With ACATTCGG, the binding signal was found to be 0.311 ± 0.0104 E-score.

ACACCTGA: the binding signal was 0.4477 ± 0.00107 E-score.

On to GGACCCCC, for which the binding signal was 0.26 ± 0.0595 E-score.

Regarding ACACTTAA, the binding signal stood at 0.316 ± 0.0276 E-score.

On to AACAACAC, for which the binding signal was found to be 0.414 ± 0.0082 E-score.

Regarding ACCAAGTG, the binding signal came out at 0.208 ± 0.0393 E-score.

In the case of CAGTATCA, the binding signal was determined as 0.2 ± 0.0287 E-score.

As for ACTTTACA, the binding signal was 0.228 ± 0.0604 E-score.

In the case of ACGCACAC, the binding signal turned out to be 0.307 ± 0.0495 E-score.

Regarding GTACACAA, the binding signal stood at 0.308 ± 0.0492 E-score.

CCGGGTTA: the binding signal worked out at 0.2 ± 0.024 E-score.

Consider CCGCGCGG, for which the binding signal came out at 0.172 ± 0.0537 E-score.

As to ACATGACA, the binding signal came out at 0.179 ± 0.0207 E-score.

Consider GCGACCCC, for which the binding signal was 0.212 ± 0.0261 E-score.

As for ACACGCGA, the binding signal was determined as 0.369 ± 0.00701 E-score.

Consider GCTACCAC, for which the binding signal came to 0.181 ± 0.00856 E-score.

As for ACCCGGAA, the binding signal was found to be 0.272 ± 0.0105 E-score.

Take GAGGTATC: the binding signal turned out to be 0.337 ± 0.00525 E-score.

For ACACACAC, the binding signal is 0.315 ± 0.0422 E-score.

With AACACGGT, the binding signal amounted to 0.383 ± 0.0148 E-score.

For the sequence GTGTCTCA, the binding signal stood at 0.371 ± 0.00405 E-score.

On to GGTATCCA, for which the binding signal was 0.3692 ± 0.00211 E-score.

Turning to ACCATCCA, the binding signal was 0.215 ± 0.0116 E-score.

In the case of AGGACCCC, the binding signal amounted to 0.205 ± 0.0283 E-score.

For the sequence AACGGACA, the binding signal amounted to 0.278 ± 0.00733 E-score.

For the sequence CGAGTGTA, the binding signal was found to be 0.382 ± 0.0327 E-score.

As for CGAAACAC, the binding signal is 0.339 ± 0.0288 E-score.

For CACACTCA, the binding signal came to 0.21 ± 0.0192 E-score.

As to ACACGTAG, the binding signal was 0.325 ± 0.012 E-score.

For the sequence ACGGAGTC, the binding signal is 0.181 ± 0.0091 E-score.

GAGTATCC: the binding signal worked out at 0.199 ± 0.0139 E-score.

AAACACGC: the binding signal came to 0.336 ± 0.0161 E-score.

Take CCCCCTCA: the binding signal came out at 0.223 ± 0.0246 E-score.

For the sequence CGGGGTAG, the binding signal came to 0.221 ± 0.00415 E-score.

Take CGGTGCTC: the binding signal turned out to be 0.218 ± 0.0427 E-score.

Consider ACACCGGC, for which the binding signal amounted to 0.481 ± 0.00281 E-score.

As to CGACACAC, the binding signal was 0.345 ± 0.0318 E-score.

In the case of AAGGTGGT, the binding signal stood at 0.151 ± 0.00564 E-score.

For AGGGAGTC, the binding signal was determined as 0.239 ± 0.00436 E-score.

For the sequence ACGCACCG, the binding signal was found to be 0.177 ± 0.0273 E-score.

AGTGTCTG: the binding signal was determined as 0.302 ± 0.0115 E-score.

As to CCTTATAA, the binding signal turned out to be 0.179 ± 0.0218 E-score.

Take CGAGTACC: the binding signal was found to be 0.168 ± 0.00651 E-score.

For the sequence ACACTAAA, the binding signal worked out at 0.345 ± 0.0117 E-score.

In the case of AGCACGCA, the binding signal is 0.24 ± 0.0253 E-score.

With AGGGGGTG, the binding signal was found to be 0.396 ± 0.00554 E-score.

As to AACCCCAC, the binding signal was found to be 0.222 ± 0.0452 E-score.
